Assay results as given in publication PMC4336329 (PLoS ONE, 2015).
About 14,000 (4.5%) of roughly 310,000 compounds showed an effect of 50% or more. Effects have a minus sign here. Only a selection was taken, and strong results are over-represented in it overall.

biological target: human ether-à-go-go-related gene (hERG) potassium channel (human, UniProt Q12809); experiment: primary screen, population patch clamp on CHO cells stably expressing hERG; higher = less effect of the substance
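Further: peak tail current of the secondary pulse compared with the same well before compound.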

Sequence of human ether-à-go-go-related gene (hERG) potassium channel (Q12809 whole entry, looked up): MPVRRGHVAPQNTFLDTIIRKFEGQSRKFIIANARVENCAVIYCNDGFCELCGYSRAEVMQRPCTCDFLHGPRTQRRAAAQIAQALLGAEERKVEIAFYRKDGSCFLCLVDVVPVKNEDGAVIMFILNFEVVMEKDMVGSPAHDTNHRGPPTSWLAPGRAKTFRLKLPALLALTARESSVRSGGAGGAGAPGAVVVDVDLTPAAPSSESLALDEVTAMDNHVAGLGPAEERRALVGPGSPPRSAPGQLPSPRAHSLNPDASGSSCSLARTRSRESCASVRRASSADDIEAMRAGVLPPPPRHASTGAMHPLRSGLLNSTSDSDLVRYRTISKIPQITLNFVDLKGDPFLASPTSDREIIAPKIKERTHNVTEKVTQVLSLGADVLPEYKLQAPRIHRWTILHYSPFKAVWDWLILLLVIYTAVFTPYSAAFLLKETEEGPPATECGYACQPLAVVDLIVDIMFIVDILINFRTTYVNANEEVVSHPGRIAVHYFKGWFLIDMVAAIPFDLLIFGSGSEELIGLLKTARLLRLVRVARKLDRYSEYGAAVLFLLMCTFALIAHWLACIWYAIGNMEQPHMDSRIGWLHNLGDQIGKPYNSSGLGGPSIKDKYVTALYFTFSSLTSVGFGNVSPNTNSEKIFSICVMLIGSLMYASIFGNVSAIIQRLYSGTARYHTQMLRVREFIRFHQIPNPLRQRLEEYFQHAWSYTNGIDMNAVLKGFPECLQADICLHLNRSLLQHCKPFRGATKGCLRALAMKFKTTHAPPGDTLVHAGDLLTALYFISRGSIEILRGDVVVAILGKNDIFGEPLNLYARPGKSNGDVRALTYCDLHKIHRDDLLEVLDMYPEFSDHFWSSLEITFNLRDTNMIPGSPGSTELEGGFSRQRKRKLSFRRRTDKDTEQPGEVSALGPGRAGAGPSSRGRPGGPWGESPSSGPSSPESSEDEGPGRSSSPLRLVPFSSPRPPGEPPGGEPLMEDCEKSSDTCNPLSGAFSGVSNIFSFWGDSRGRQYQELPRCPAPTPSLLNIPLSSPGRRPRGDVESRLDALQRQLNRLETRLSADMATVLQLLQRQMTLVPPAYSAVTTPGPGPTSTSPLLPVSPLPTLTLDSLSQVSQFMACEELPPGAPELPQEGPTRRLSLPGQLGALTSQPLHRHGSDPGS

Structure (SMILES) | hERG current change (%, negative = inhibition) at 10uM [%]
Cc1cc(C)c2nc(SCC#N)cc(C)c2c1 | 13.5
COC(=O)CCC(=O)N1CCCC(C(=O)c2ccc(Cl)cc2C)C1 (stereo not shown) | -5.75
CCOC(=O)N1CCN(c2cc(N3CCOCC3)c(F)cc2[N+](=O)[O-])CC1 | -18.2
Cn1c(N)c(C(=O)COC(=O)c2ccc([N+](=O)[O-])o2)c(=O)n(C)c1=O | -34.6
Cc1ccc(CNC(=O)CSc2nc(N3CCCCC3)nc(N3CCCCC3)n2)cc1 | 7.64
COc1ccc(NC(=O)COC(=O)c2ccc(NS(=O)(=O)/C=C/c3ccccc3)cc2)cc1 | 0.149
CC(C)CNC(=O)COc1ncnc2sccc12 | -37.4
O=C(N/N=C/c1coc2ccccc2c1=O)c1ccccc1Br | -0.324
COCC1CCN(Cc2cn[nH]c2-c2cc(OC)c(OC)c(OC)c2)CC1 | -38.1
CCCCN1CCN=C1N(C)C | 12
N#Cc1cccnc1N1CCN(C(=O)c2cccc3c2C(=O)c2ccc(Cl)cc2S3(=O)=O)CC1 | -56.6
Cc1cccc(OCC(=O)NCc2cc(C)nc3ccccc23)c1 | -9.05
CCOc1cc(-c2cn(S(=O)(=O)c3cccc4nsnc34)nc2N)cc(OCC)c1OCC | 0.719
O=C(Cn1cnc2c(NC(=O)OCc3ccccc3)ncnc21)NCCN1CCOCC1 | 1.26
Cc1ccc(CN(C(=O)COc2ccc(Br)cc2)C2CCS(=O)(=O)C2)o1 (stereo not shown) | -33.5
O=C(c1ccccc1Cl)N1CCC(c2nc3c(nnn3Cc3ccco3)c(=O)[nH]2)CC1 | -22.1
COc1ccc(NC(=O)c2cc([N+](=O)[O-])ccc2N2CCN(C)CC2)cc1 | -43.4
CCc1ccccc1Nc1nc(N)nc(COC(=O)CCS(=O)(=O)c2ccccc2)n1 | -10.5
OC1(c2cccc(C(F)(F)F)c2)CCN(CCN2CCCCC2)CC1 | -3.82
O=C(Nc1ccc2c(c1)OCO2)[C@@H]1CCCN1S(=O)(=O)c1cccc2cccnc12 | -6.18
CC1(C)OCC(COC(=O)Nc2cccnc2)([N+](=O)[O-])CO1 | 23.8

Structure (SMILES) | hERG current change (%, negative = inhibition) at 10uM [%]
Cc1ccc(NC(=O)CSCC(=O)OCc2cc(=O)oc3cc(O)ccc23)c(C)c1 | -53.2
Cc1ccc2nc(SCc3nnc(-c4ccccc4Br)o3)[nH]c2c1 | -6.41
CC1C/C(=C\c2cccnc2)C(=O)/C(=C/c2cccnc2)C1 (stereo not shown) | -63.1
C=CCc1cc(Cl)ccc1OCCN(C)C.O=C(O)C(=O)O | -42
CC1Sc2n(c3ccccc3[n+]2C)N=C1c1ccccc1.[Br-] (stereo not shown) | -49.6
CCc1ccc(/C=N/NC(=O)c2cc(-c3ccccc3OC)nc3ccccc23)s1 | 9.69
CN1CCN(Cc2c(C(=O)N3CCc4ccccc4C3)nc3ccc(Cl)cn23)CC1 | -51.8
Cn1c(SCc2ccc(Br)cc2)nc2c(c1=O)SCC2 | -18.6
COc1cc(OC)c2c(-c3ccccc3)cc(=O)oc2c1C(CCN1CCCC(C)C1)c1ccc2c(c1)OCO2 (stereo not shown) | -48.8
O=C(CCCSc1nc2ccccc2[nH]1)NCc1ccc(Cl)cc1 | -62.3
c1coc(CNc2nc3ccccc3s2)c1 | 11.1
CC(=O)Nc1ccc(S(=O)(=O)Nc2cc(-c3ccccc3)nn2C)cc1 | 18.5
C/C(=N/NS(=O)(=O)c1cccc([N+](=O)[O-])c1)c1c[nH]c2ccccc12 | 13
Clc1ccc(-c2nnc3sc(Cc4cccs4)nn23)c(Cl)c1 | -55.7
CN(C)S(=O)(=O)Oc1ccc(Cl)cc1C(=O)Nc1ccc(F)cc1F | -3.01
CC(=O)c1ccc(N2CCN(CC(=O)N(C3CC3)C3CCS(=O)(=O)C3)CC2)c(F)c1 (stereo not shown) | -12
COCCn1c(SCc2ccc(OC)c(F)c2)nc2ccccc2c1=O | -2.82
N/C(=N/[N+](=O)[O-])N1CCN(C(=O)Oc2ccc([N+](=O)[O-])cc2)CC1 | -36.5
COc1ccc(C(=O)C[n+]2ccc3c(c2)nc(-c2ccccc2)n3C)cc1.[Br-] | -1.44
CCN(CC)CCN1C(=O)C2C3c4ccccc4C(c4ccccc43)C2C1=O (stereo not shown) | -2.51
C/C(=N\OCC(=O)Nc1ccccc1C(C)(C)C)c1ccc2c(c1)OCCO2 | -10.9

Structure (SMILES) | hERG current change (%, negative = inhibition) at 10uM [%]
CCOC(=O)c1c(C)n(C)c2ccc(OCC(N)=O)cc12 | 7.9
O=C(NC(=S)NNC(=O)[C@H]1C[C@@H]1c1ccccc1)c1ccc(F)cc1 | 3.86
C=CCNC(=S)N1CCN(CCN=CC2=C(O)CC(c3cccs3)CC2=O)CC1 (stereo not shown) | -49.1
O=C(CSc1nc(=O)n2ccccc2n1)N1CCC(Cc2ccccc2)CC1 | -58.1
CCOc1ccc(Nc2nc(N)nc(CN3CCN(c4ccccc4F)CC3)n2)cc1 | -80.8
CCC(c1nnnn1Cc1ccccc1)N1CCN(c2ccccc2)CC1 (stereo not shown) | -8.7
CCc1c(C)nc2c(C)cccc2c1SCCC#N | 17.7
OC1CN=C2CCCc3c2n(c2ccc(Cl)cc32)C1 (stereo not shown) | -72.3
c1coc(CNc2ncnc3sc4c(c23)CCCCC4)c1 | -39.4
O=C(NCc1cccc(Cl)c1)c1ccc2c(c1)SC1=NS(=O)(=O)CCN12 | -5.52
C/C(=N\NC(=O)c1cccnc1)c1ccc(OC2OCCOC2Oc2ccc(/C(C)=N/NC(=O)c3cccnc3)cc2)cc1 (stereo not shown) | 8.81
Cl.O=C(CCN1CCCCCC1)Nc1cccc(F)c1 | -23.6
COc1ccccc1N1CCN(C(=O)c2c(-c3c(Cl)cccc3Cl)noc2C)CC1 | 2.17
CC(=O)NS(=O)(=O)c1cccnc1Nc1ccc(Cl)c(Cl)c1 | 16.1
Cc1nc(NCc2cccnc2)c2c3c(sc2n1)CC(C)CC3 (stereo not shown) | -25.1
Cc1ccc(C(=O)Nc2c(C)n(C)n(-c3ccccc3)c2=O)cc1S(=O)(=O)N1CCOCC1 | 0.249
CC(C)C[C@H]1CN=C(N(C)C)N1CCCCc1ccccc1 | -64.7
CC(=O)c1cccc(NC(=O)COC(=O)CCc2ccc(S(=O)(=O)N3CCOCC3)cc2)c1 | 6.05
CCN1CCN(CCCNC(=O)CCC(=O)N2CCOc3ccc(Cl)cc32)CC1 | -5.48
Cc1cccc2sc(N(CCCN(C)C)C(=O)c3cc4ccccc4oc3=O)nc12.Cl | -54.6
O=C(Nc1nc2ccc(S(=O)(=O)N3CCCC3)cc2s1)C1CCCCC1 | 4.81

Structure (SMILES) | hERG current change (%, negative = inhibition) at 10uM [%]
COc1cccc(N2CCN(C3CC(=O)N(c4ccc(F)c(Cl)c4)C3=O)CC2)c1 (stereo not shown) | -12.6
COc1ccccc1C(=O)COC(=O)c1ccccc1OCC(=O)Nc1ccc(SC(F)F)cc1 | 12.6
CCN(CC)S(=O)(=O)c1ccc(N2CCN(C)CC2)c(NC(=O)c2cc(=O)c3ccccc3o2)c1 | -18.4
CC(CC(=O)N(C)CC(=O)Nc1ccc(N2CCOCC2)cc1)c1ccccc1 (stereo not shown) | -13.3
Cc1ccc2oc(=O)c3cc(C(=O)NCCN4CCN(C)CC4)sc3c2c1 | -18.2
Cc1cc(Cl)cc(C)c1OCCOCCNCc1ccccc1.O=C(O)C(=O)O | -52.4
Cc1ccc(SCn2nnc3ccccc3c2=O)c(C)c1 | -33.8
COc1ccc(CN2CCCN(S(=O)(=O)c3ccc(Br)cc3)CC2)cc1 | -74.4
O=C(COC(=O)c1ccc(S(=O)(=O)NCc2ccco2)cc1)NC1CCCCC1 | -1.72
Cc1ccccc1-c1ccc(Nc2ccc(N3CCOCC3)cc2)nn1 | -76
Cc1ccccc1Cn1c(-c2ccc(=O)[nH]c2)nc2ccccc21 | -11.4
O=C(CN1CCN(Cc2ccccc2)CC1)Nc1ccc(Br)cc1 | -71.9
CC1CCN(CCOc2cccc(Br)c2)CC1.O=C(O)C(=O)O | -20.3
O=C(Cn1nc(-c2ccccc2)ccc1=O)Nc1ccc(N2CCN(C(=O)c3cccs3)CC2)cc1 | -18.5
COc1ccc(-c2[nH]ncc2CN2CCC(N3CCSCC3)CC2)c(F)c1 | 1.98
O=C(Cc1ccccc1)Nc1nnc(-c2cccc([N+](=O)[O-])c2)s1 | 5.44
O=C(CCCn1nnc2ccccc2c1=O)N[C@@H](Cc1ccccc1)C(=O)O | 13
O=C(O)c1cccc2c1C(=O)c1ccccc1C2=O | 19.7
Cc1cccc(N2CCN(CC(O)COCc3cccs3)CC2)c1C (stereo not shown) | -70.8
